# From PubChem BioAssay
# A549 tox – counter-screen for Nrf2 inhibitors: cytotoxicity in A549 cells; AID 504648; A549 ARE-Fluc cells, CellTiter-Fluor viability, 18-24 h; Potency, µM (highest dose often 46 µM), for the others: at the top dose activity change, negative = cytotoxicity, most hits filed as inhibitors; hit rate 0.16% among 390,000; also: % is scaled to controls: 0 for no effect and ±100 for the full control effect
#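 A549 ARE_Fluc cells in 5% FBS OPTI-MEM were exposed to compounds in concentration-response for 18-24 h at 37 deg C. Viability was read by CellTiter-Fluor fluorescence (Ex 405/Em 525) after 30 min, before the luciferase read.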
# HepG2 tox-1 – counter-screen for TGF-b inhibitors: cytotoxicity in HepG2 cells. HepG2 CAGA-GFP viability, ATP luminescence, 18 h. Potency, µM (series often up to 46.1 µM), for inactives: at the highest dose activity change, negative = cytotoxicity, hits mostly cytotoxic. hit rate 0.76% among 410,000. AID 588856
#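 HepG2 CAGA-GFP cells (1000/well, DMEM with 1% FBS) received compound, then TGF-beta at 500 pg/mL final, and were incubated 18 hours at 37 degrees C. Viability was read by CellTiter-Glo luminescence. Media-only wells were set as complete cell-killing and DMSO as no toxicity.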
# Nrf2 block – inhibitors of Nrf2 signaling | A549 ARE-Fluc reporter, luciferase luminescence, 18-24 h | Potency, µM (series often up to 46 µM), for the others: at the top dose activity change, negative = inhibition, hits mostly inhibitors | AID 504444 | hit rate 2.1% among 360,000; also: % is scaled to controls: 0 for no effect and ±100 for the full control effect; nearly all actives have a fitted effect of over 60% in size
#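 Nrf2 function is reported as luminescence of an ARE-controlled luciferase in A549 cells. Compounds were tested at several concentrations, and a CellTiter-Fluor read on the same wells flagged cytotoxicity.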
# TGFb SMAD3 inh – TGF-b pathway inhibition | HepG2 CAGA-GFP TGF-b/SMAD3 reporter, GFP fluorescence, 18 h; TGF-beta stimulated, 500 pg/mL final | Potency, µM (doses to about 46.1 µM), for the others: at the top dose activity, negative = inhibition, usual class: inhibitors | hit rate 1.2% among 410,000; also: % is scaled to controls: 0 for no effect and ±100 for the full control effect; nearly all actives have a fitted effect of over 65% in size
#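 HEPG2 CAGA-GFP reporter cells (1000/well, DMEM with 1% FBS) received compounds, then recombinant TGF-beta at 500 pg/mL final for 18 hours at 37 degrees C. Per-cell GFP summed per well was normalised to unstimulated and stimulated DMSO controls before curve fitting.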
# ATXN viability – viability counter-screen for ATXN expression inhibitors | S2 cells (HEK-293 line with an ATXN2-luciferase reporter) viability, CellTiter-Fluor protease fluorescence, 24 h | Potency, µM (highest dose often 56.7 µM), actives largely listed as cytotoxic | hit rate 0.49% among 400,000; also: nearly all actives have a fitted effect of over 40% in size
# ATXN2 expr inh – reduces ATXN2 reporter expression in HEK-293 cells. Potency, µM (doses to about 57 µM), without a hit: at the top dose activity change, negative = inhibition, actives largely listed as inhibitors. AID 1745845. HEK-293 ATXN2-luciferase reporter, luminescence, 24 h. hit rate 0.72% among 360,000; also: % is scaled to controls: 0 for no effect and ±100 for the full control effect; nearly all actives have a fitted effect of over 55% in size
#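 ATXN2-luciferase reporter cells (luciferase flanked by upstream and downstream ATXN2 gene portions) were treated 24 h at 37 °C with compounds at up to 57 uM. SteadyGlo luminescence gave expression; GF-AFC fluorescence gave viability.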
# TGFb CAGA inh – TGF-b pathway inhibition, cherry-pick retest; shares compounds with TGFb SMAD3 inh; HepG2 CAGA-GFP TGF-b reporter, GFP fluorescence, 18 h; cells stimulated with TGF-beta, 500 pg/mL; Potency, µM (doses to about 46.1 µM), for the others: top-dose activity, negative = inhibition, most hits filed as inhibitors; hit rate 63% among 1,600; AID 720534; also: % is scaled to controls: 0 for no effect and ±100 for the full control effect; nearly all actives have a fitted effect of over 65% in size
# HepG2 tox-2 – toxic to HepG2 cells in TGF-b counterscreen. shares compounds with TGFb SMAD3 inh. HepG2 CAGA-GFP viability, ATP luminescence, 18 h; cells stimulated with TGF-beta, 500 pg/mL. Potency, µM (top dose mostly 46.1 µM), for inactives: at the top dose activity, negative = cytotoxicity, usual class: inhibitors. hit rate 27% among 1,600. AID 720535; also: % is scaled to controls: 0 for no effect and ±100 for the full control effect; nearly all actives have a fitted effect of over 70% in size
# TGFb CCL64 inh – TGF-b inhibition, CCL64 orthogonal assay | shares compounds with TGFb SMAD3 inh | CCL64 CAGA-GFP reporter, TGF-b stimulated, GFP fluorescence, 18 h | Potency, µM (top dose mostly 46.1 µM), inactives show at the top dose activity, negative = inhibition, most hits filed as inhibitors | hit rate 41% among 1,600; also: nearly all actives have a fitted effect of over 65% in size
# TGFb COP inh – blocks TGF-b signaling in HepG2 COP reporter | AID 720537 | shares compounds with TGFb SMAD3 inh | HepG2 COP-GFP TGF-b reporter, GFP fluorescence, 18 h; cells stimulated by added recombinant TGF-beta | Potency, µM (series often up to 46.1 µM), for inactives: at the top dose activity, negative = inhibition, hits mostly inhibitors | hit rate 3% among 1,600; also: nearly all actives have a fitted effect of over 70% in size
# The depositor's hits bear a star; i = inactive; ? = inconclusive; / = no result given. Most compounds without a hit are left out; they make up all but 3.8% or so of the library. Calls follow the shape of the dose curve; as a rule, active = well fitted curve in the direction sought with a large enough effect; inconclusive = small, poorly fitted or top-dose-only effect, or another doubt; inactive = no such curve, though single readings can be large; an effect the other way counts as inactive or inconclusive. Potency is read from the fitted curve at half-maximal effect.
SMILES,A549 tox,HepG2 tox-1,Nrf2 block,TGFb SMAD3 inh,ATXN viability,ATXN2 expr inh,TGFb CAGA inh,HepG2 tox-2,TGFb CCL64 inh,TGFb COP inh
Cc1ccc(Cl)cc1NC(=O)c1cc2ccccc2cc1O,?,-76%,?,3.5µM*,i,/,2.6µM*,7.3µM*,4.1µM*,78%
O=S(=O)(CC(CN1CCCCC1)N1CCCCC1)c1ccccc1 (centres undefined),?,18µM*,18µM*,10µM*,/,/,13µM*,18µM*,4.6µM*,?
Cc1ccc(NC(=O)c2oc3ccccc3c2NC(=O)c2ccc(F)c(F)c2)cc1,2%,-24%,-17%,-21%,i,8%,/,/,/,/
COc1ccc([C@H]2CC(=O)C=C(c3cccc(Br)c3)C2)cc1OC,-9%,12%,-22%,4.5µM*,?,0%,?,-28%,?,28%
COc1ccc(C(CNC(=O)c2oc3ccc(OC)cc3c2C)N2CCCC2)cc1 (centres undefined),-2%,-29%,10%,?,i,-23%,?,?,-8%,45%
CC(=O)N1CCN(c2ccc(OCc3nn(C)c(C)c3-c3cccc4c(CCCOc5cccc6ccccc56)c(C(=O)O)n(Cc5cccnc5)c34)cc2)CC1,/,/,/,/,/,140%,/,/,/,/
CCOC(=O)c1nc(S(C)(=O)=O)ncc1N1CCOCC1,-7%,-2%,8%,4%,i,25%,/,/,/,/
CC1(C)Cc2ccccc2C2=NNC(=O)C2=N1,-3%,-89%,-4%,3.2µM*,?,?,4.6µM*,7.3µM*,?,12µM*
COc1ccc(C(c2nnnn2Cc2ccccc2)N2CCN(c3nc4ccccc4s3)CC2)cc1 (centres undefined),8%,4%,/,10%,?,-7%,/,/,/,/
NC(=O)CC(NC(=O)c1ccccc1)c1ccc(N2CCC(Cc3ccccc3)CC2)c([N+](=O)[O-])c1 (centres undefined),?,-35%,10µM*,6.3µM*,?,?,23µM*,?,?,67%
Cn1c(/C=C/c2ccc([N+](=O)[O-])o2)nc2ccccc2c1=O,?,-41%,21µM*,2.2µM*,6.3µM*,7.9µM*,?,6.5µM*,5.2µM*,?
CC[C@]12c3[nH]c4cc(-c5ccco5)ccc4c3CCN1C(=O)[C@@H](CC(=O)NC/C=C(\C)CCC=C(C)C)C[C@@H]2C(=O)N1CCN(C(=O)c2ccco2)CC1,-27%,-20%,?,10µM*,i,?,10µM*,-13%,13µM*,2%
CC(=O)Nc1nc(C)c(-c2csc(Nc3cccc([N+](=O)[O-])c3)n2)s1,-25%,-41%,?,?,i,?,-3%,?,?,44%
Cc1ccc(NC(=O)C2(c3ccc([N+](=O)[O-])cc3)CCCC2)cc1,13%,1%,3%,?,i,/,-28%,-9%,-10%,0%
CC(C)=CCNc1ncnc2c1c(C#N)cn2C1OC(CO)C(O)C1O (centres undefined),-6%,-26%,-7%,4µM*,?,-31%,0.73µM*,?,13%,22%
CC(C)NC(=O)N(C)C[C@H]1Oc2ccc(NC(=O)c3ccncc3)cc2C(=O)N([C@H](C)CO)C[C@@H]1C,8%,-19%,-17%,-8%,i,8%,/,/,/,/
O=C1N[C@@H](c2ccccc2)COC(=O)[C@@H](Cc2ccc(F)cc2)C/C=C\C[C@@H]1CC(=O)N(CCO)Cc1ccccc1,-22%,-4%,?,13µM*,?,0%,16µM*,?,?,45%
COc1ccc(C=CC(=O)c2ccc(OC)c(OC)c2O)cc1OC,-1%,-16%,-14%,-7%,i,2%,/,/,/,/
CC(C)(C)C(=O)NCCCc1nc2ccccc2n1CCCOc1ccc(Cl)cc1,?,-17%,23µM*,13µM*,i,-31%,12µM*,-14%,?,11%
Cc1ccc(C(CC(=O)O)NC(=O)c2ccc(S(=O)(=O)N3CC(C)OC(C)C3)cc2)cc1 (centres undefined),1%,-2%,-4%,-12%,i,?,/,/,/,/
CCC(C)Sc1ccc([C@@H]2[C@@H]3C(=O)N(CC)C(=O)[C@@H]3[C@]3(C(=O)OC)CCCCN23)cc1OC (some centres undefined),-5%,-7%,-9%,?,i,-5%,?,2%,-23%,5%
O=c1[nH]c(SCc2ccc(OC(F)(F)F)cc2)nc2c1CCC2,/,-37%,/,5%,i,12%,/,/,/,/
CC(C)(C)c1ccc(C(=O)NNC(=O)c2cccc(Br)c2)cc1,-12%,-63%,/,?,i,-7%,/,/,/,/
CC(=O)NC(C)(c1ccccc1)c1nc(-c2cccc(C(F)(F)F)c2)cs1 (centres undefined),/,-34%,/,-29%,?,-38%,/,/,/,/
Cc1cc(C)nc(S/C=C/C(=O)c2ccccc2F)n1,-2%,-7%,2%,3.5µM*,i,-7%,1.8µM*,21µM*,6.5µM*,?
Cc1oc2c(c1C(=O)N1CCC(C)CC1)C(=O)c1ccccc1C2=O,?,5µM*,26µM*,4µM*,18µM*,25µM*,3.7µM*,5.8µM*,12µM*,21µM*
COc1ccc(Cl)cc1-c1nc(-c2ccc(NC(=O)c3ccncc3)cc2)no1,-1%,-38%,-18%,-17%,i,2%,/,/,/,/
Cc1ccc(Cn2c(SCc3ccc(C(=O)NCCc4ccccc4)cc3)nc3ccncc32)cc1,-10%,-25%,?,?,/,/,/,/,/,/
COc1ccccc1N1CCN(Cc2cc(Br)c(O)c3ncccc23)CC1,-8%,-37%,18µM*,?,?,3.8µM*,?,-28%,4.1µM*,11%
C=CCC[C@H](Cc1ccc(F)cc1)C(=O)OC[C@@H](NC(=O)[C@@H](CC=C)CC(=O)N[C@@H](CO)Cc1ccccc1)C(C)(C)C,?,0%,?,?,/,?,/,/,/,/
